Our source for the growth values is PubChem BioAssay (NCI).

Compounds without any hit were thinned out: in the full panel of roughly 83,000, 20% have a hit.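 Each cell line was grown in a 96-well plate and treated with one concentration of compound for 48 hours. Values below 10 were considered active.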 Unmarked numbers belong to inactive results. Activity calls are given as the source filed them.

This assay relates to HL-60(TB) leukemia. Nature of the assay: NCI-60 one-dose screen, 48 h (100 = growth as untreated, 0 = no growth, -100 = all killed). The following applies: 10 µM unless noted.
With `Nc1nc(N)c(NC(=O)CNc2ccc(C(=O)O)cc2)c(N)n1`, the growth was 107%.
As to `O=C1/C(=C\c2ccc(F)cc2)CN(C(=O)c2ccc([N+](=O)[O-])cc2)C/C1=C\c1ccc(F)cc1`, the growth was 65.1%.
In the case of `Oc1[nH]c2ccc(Cl)cc2c1/C=c1/ccc2c(c1)N=C(c1ccc(C(F)(F)F)cc1)N=2`, the growth was 75.1%.
For the compound `NC(=O)C1CCCN(Cc2c[nH]c3ccccc23)C1` (stereo not given), the growth was 102%.
Consider `C[C@@H]1CCCCCCCCC[C@H](O)C(=O)C[C@@H](SC[C@@H](O)C(=O)O)C(=O)O1`, for which the growth was 86.8%.
`CCOc1nc(-c2ccccc2)cc2c(O)c(C(=O)NN)[nH]c(=O)c12`: the growth is 151%.
In the case of `COc1ccc2c(c1)c(-c1nonc1-c1cn(C)c3ccccc13)cn2C` it was 2.88% (active).
As to `Cc1nn(-c2ccc(Cl)cc2)c2ncnc(N/N=C/c3cccc([N+](=O)[O-])c3)c12`, the growth was 31%.
Regarding `NS(=O)(=O)c1ccc(NC2=C(Cl)C(=O)c3ccccc3C2=O)cc1`, the growth is 87.6%.
For `COc1cc2cc(Oc3ccc(NC(=O)Nc4ccc(F)c(C(F)(F)F)c4)cc3)c(C)nc2cc1OCCN1CCCCC1`, the growth was -24.5% (active).
For the compound `CCOC(=O)c1cc2c(n(C)c1=O)-c1cnn(-c3ccc(OC)cc3)c1CC2`, the growth was 113%.
As to `COc1ccc(OC)c(/C=C2\CCc3ccccc3C2=O)c1`, the growth was 16.9%.
In the case of `CC[C@H](CC[C@@H](C)[C@H]1CC[C@H]2[C@@H]3CC=C4C[C@@H](OCCc5nn[nH]n5)CC[C@]4(C)[C@H]3CC[C@]12C)C(C)C`, the growth is 103%.
As for `COc1ccc(C(=O)OC2C(OC3C(O)COC(O[C@H]4C[C@H]5[C@@H]6CC=C7C[C@@H](O)CC[C@]7(C)[C@H]6CC[C@]5(C)[C@H]4[C@H](C)C(=O)CCC(C)C)C3OC(=O)C(C)C)OCC(O)C2O)cc1` (stereo not given in full), the growth was -17% (active).
Turning to `O=C1/C(=C\c2ccc(Cl)cc2)CN(C(=O)c2ccccc2)C/C1=C\c1ccc(Cl)cc1`, the growth is 58%.
As for `CCOC(=O)c1cc2c(n1C)-c1nc(NC(C)=O)sc1CCC2`, the growth was 102%.
On to `COC(=O)C(Cc1cn(C(C)=O)c2ccccc12)P(=O)(OC)OC` (stereo not given), for which the growth is 97.5%.
As to `C=C1C(=O)O[C@H]2[C@H]1CC/C(COC(=O)CCCc1c[nH]c3ccccc13)=C\CC[C@@]1(C)O[C@@H]21`, the growth is 2.97% (active).
In the case of `Nc1ccc2c(c1)/C(=N/O)c1cc([N+](=O)[O-])ccc1-2`, the growth is 64.1%.
For the compound `COC1=CC(c2ccc[nH]2)=N/C1=C\c1[nH]c(C)c(C(=O)CCCCC(=O)NC(C)(C)C)c1C`, the growth was 3.43% (active).
As to `Cc1ccc(S(=O)(=O)n2cc(C(=O)C(=O)Nc3ccncc3)c3ccccc32)cc1`, the growth was 16.1%.
With `COC(=O)c1[nH]c(=O)c(C#N)c(C(=O)OC)c1C(=O)c1ccccc1`, the growth was 94.8%.
In the case of `COc1ccc(NC(=O)c2ccc(Nc3ncnc4c3cnn4-c3cccc(F)c3)cc2)cc1`, the growth is 94.9%.
For `COc1c(C(NC(=O)c2ccccc2)c2sccc2C)cc(Cl)c2cccnc12` (stereo not given), the growth was 96.1%.
The value for `CC(C)(C)c1ccc(C(O)CCCN2CCC(C(O)(c3ccccc3)c3ccccc3)CC2)cc1` (stereo not given) was -51.9% (active); that for `CCN1CCN(CCNc2nccc(-c3c(-c4ccc(F)c(O)c4)nc4occn34)n2)S1(=O)=O` was 1.1% (active); that for `COc1ccc(-c2nnc(-c3c(-c4ccccc4)nc4ncccn34)o2)cc1OC` was 85.5%.
In the case of `COc1ccc(C2=NOC(CC(=O)N(CCO)CCO)C2)cc1OC1CCCC1` (stereo not given) it was 110%.
`C=COC(=O)C(C)(C)C`: the growth is 98.9%.
Regarding `COc1ccc(Nc2cc(C)nc(N3CCN(c4ccnc5cc(Cl)ccc45)CC3)n2)cc1`, the growth is 2.43% (active).
Turning to `COc1cc(C2CC(c3ccc(Nc4ccnc5cc(Cl)ccc45)cc3)=NN2C=O)cc(OC)c1OC` (stereo not given), the growth was 19.7%.
For the compound `Cc1cc(N2CCCCC2)cc(C)c1-c1csc(NC(=O)c2ccncc2)n1`, the growth was 21.8%.
As for `COc1cc(NC(=O)Nc2cnc(Nc3ccc(N4CCOCC4)cc3)nc2Oc2ccc(C(F)(F)F)cc2)cc(OC)c1`, the growth was 96.4%.
`N#CC1C(=N)Cc2ccccc2-c2ccccc21` (stereo not given): the growth was 28.2%.
Regarding `CCOc1cccc(/C=N/NC(=O)c2ccc(Nc3ccnc(C(F)(F)F)c3)cc2)c1O`, the growth was 37.7%.
Take `N#Cc1ccccc1-c1ccc(CN2C(=O)S/C(=C\c3ccc(Br)cc3)C2=O)cc1`: the growth was 96.2%.
Regarding `C#CCn1cc(C=C2C(=O)N(C)C(=O)N(C)C2=O)c2cc(Cl)ccc21`, the growth was 105%.
As to `Nc1ccc(S(=O)(=O)Nc2ccnn2-c2ccccc2)cc1`, the growth is 102%.
Take `CC(=O)c1cc2c(cc1F)C(C)(C)CCC2(C)C`: the growth is 86.3%.
The value for `COc1ccc(C2NC(=O)c3cc4c(cc3N2)OCO4)cc1` (stereo not given) was -42% (active).
